Results on 46 compounds are retold here after article PMC4336329 (PLoS ONE, 2015).

Molecules are shown by their SMILES. Out of some 310,000 compounds screened, about 14,000 (4.5%) showed an effect of 50% or more. Effects have a minus sign here. This excerpt belongs to a sample that is enriched for strong results.
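Note: peak tail current of the secondary pulse compared with the same well before compound.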

In the experiment the target is human ether-à-go-go-related gene (hERG) potassium channel (human, UniProt Q12809). The experiment can be described thus: primary screen, population patch clamp on CHO cells stably expressing hERG; higher = less effect of the substance.
human ether-à-go-go-related gene (hERG) potassium channel, sequence (Q12809 whole entry, looked up): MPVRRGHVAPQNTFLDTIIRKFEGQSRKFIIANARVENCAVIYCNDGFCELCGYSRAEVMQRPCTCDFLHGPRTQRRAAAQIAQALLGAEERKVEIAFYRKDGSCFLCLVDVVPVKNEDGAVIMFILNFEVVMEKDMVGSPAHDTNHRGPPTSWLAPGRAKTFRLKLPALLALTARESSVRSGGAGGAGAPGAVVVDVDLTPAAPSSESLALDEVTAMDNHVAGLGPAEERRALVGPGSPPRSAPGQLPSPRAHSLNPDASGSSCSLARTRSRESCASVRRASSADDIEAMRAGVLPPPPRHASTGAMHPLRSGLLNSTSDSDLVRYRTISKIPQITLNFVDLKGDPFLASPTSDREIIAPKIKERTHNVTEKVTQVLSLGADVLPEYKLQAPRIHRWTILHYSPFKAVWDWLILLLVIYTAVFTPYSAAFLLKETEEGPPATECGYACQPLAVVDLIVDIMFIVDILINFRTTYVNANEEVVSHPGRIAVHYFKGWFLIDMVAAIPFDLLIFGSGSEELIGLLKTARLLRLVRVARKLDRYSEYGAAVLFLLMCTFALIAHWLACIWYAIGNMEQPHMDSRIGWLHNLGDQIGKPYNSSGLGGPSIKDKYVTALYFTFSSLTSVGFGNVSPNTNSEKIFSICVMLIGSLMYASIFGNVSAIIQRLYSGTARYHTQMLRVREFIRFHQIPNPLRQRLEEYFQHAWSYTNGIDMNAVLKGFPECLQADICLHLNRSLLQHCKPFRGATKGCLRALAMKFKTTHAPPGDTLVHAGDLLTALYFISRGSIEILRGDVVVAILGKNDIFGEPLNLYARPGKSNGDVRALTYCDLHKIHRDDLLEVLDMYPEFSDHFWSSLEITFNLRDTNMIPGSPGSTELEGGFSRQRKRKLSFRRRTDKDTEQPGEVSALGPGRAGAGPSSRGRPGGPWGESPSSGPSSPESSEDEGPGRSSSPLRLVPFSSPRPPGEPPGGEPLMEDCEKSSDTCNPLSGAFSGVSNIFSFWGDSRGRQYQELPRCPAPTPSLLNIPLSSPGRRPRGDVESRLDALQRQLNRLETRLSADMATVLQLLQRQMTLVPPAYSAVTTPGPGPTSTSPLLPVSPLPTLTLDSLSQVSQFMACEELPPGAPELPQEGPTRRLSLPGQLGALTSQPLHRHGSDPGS
In the case of `CCCCNC(=O)CC1N=C2c3ccccc3N=C(SCC(=O)Nc3cccc(OC)c3)N2C1=O` (stereo not shown), the “hERG current change (%, negative = inhibition) at 10uM” value is given as -10.6%. `CCN(CC(=O)NCc1ccc(Cl)cc1)C(=O)CN1C(=O)NC(CC)(c2ccccc2)C1=O` (stereo not shown): the “hERG current change (%, negative = inhibition) at 10uM” value was -6.03%. Take `N#CC1=C(SCc2ccc(C#N)cc2)N=C(N)C(c2nc(-c3ccccc3)cs2)C12CCCCC2` (stereo not shown): the “hERG current change (%, negative = inhibition) at 10uM” value is on record as 12.3%. In the case of `O=C(Nc1ccc2c(c1)OCO2)c1ccc(COc2ccc3c(c2)CCC3)o1`, the “hERG current change (%, negative = inhibition) at 10uM” value was 5.22%. Under `Fc1ccc2c(c1)nnn2C1CCN(Cc2c(Cl)cccc2Cl)CC1` stands 7.11%; under `O=C(CSc1nc2ccccc2c(=O)n1-c1ccccc1F)NC1CCS(=O)(=O)C1` (stereo not shown), -57%; under `COCCCNC(=O)Cn1ccc(N)nc1=O`, 11.4%. With `O=C(Nc1ccc(CN2CCCCC2)cc1)c1cc(Br)ccc1Cl`, the “hERG current change (%, negative = inhibition) at 10uM” value is -20.3%. Under `CCOc1ccc(N2C(=O)CC(N(O)c3ccccc3)C2=O)cc1` (stereo not shown) stands 2.96%; under `O=C(Cc1cccs1)N/N=C/C=C/c1ccccc1[N+](=O)[O-]`, -0.125%; under `C=CCN(CC=C)CC(O)CN(c1cc([N+](=O)[O-])ccc1OC)S(=O)(=O)c1ccccc1` (stereo not shown), -10.7%. On to `O=c1c2ccccc2ncn1CCOCCOc1ccc([N+](=O)[O-])cc1`, for which the “hERG current change (%, negative = inhibition) at 10uM” value is -64.3%. Under `c1ccc(-c2ccccc2OCCN2CCCC2)cc1` stands -26.6%. Under `Cc1ccc(C(C(=O)NCc2ccco2)N(C(=O)CNC(=O)c2cccs2)c2ccc(C)cc2C)cc1` (stereo not shown) stands -10.3%; under `Cc1[nH]c2ccccc2c1/C=N/NC(=O)CNC(=O)c1ccccc1`, -9.38%. `CC1CC(C)(C)NC(=S)N1CC(=O)NCc1ccc(F)cc1` (stereo not shown): the “hERG current change (%, negative = inhibition) at 10uM” value is listed as 0.792%. Under `CCOCCCNC(=O)c1cccc(OC2CCN(S(C)(=O)=O)CC2)c1` stands 12.6%. The same measure for `COc1ccc(C(CNC(=O)c2cccc(S(=O)(=O)N(C)c3ccccc3)c2)N2CCCC2)cc1` (stereo not shown): -60.2%; for `N#CC(c1ccccn1)c1ncc(C(F)(F)F)cc1Cl` (stereo not shown): 23.5%.

As for `CCOCCn1cnc2sc(C(=O)NCC(=O)OCC)c(C)c2c1=O`, the “hERG current change (%, negative = inhibition) at 10uM” value stood at -3.75%. Under `CC(=O)c1ccc(N2CCN(C(=O)c3cccs3)CC2)c(F)c1` stands -28.3%.

For the compound `Cc1ccc(NC(=O)C2CCCN(S(=O)(=O)c3ccc4[nH]c(=O)ccc4c3)C2)c(C)c1` (stereo not shown), the “hERG current change (%, negative = inhibition) at 10uM” value was 3.65%.

`CCNC(=O)/C=C/c1ccccc1[N+](=O)[O-]`: the “hERG current change (%, negative = inhibition) at 10uM” value is 8.82%.

For `Cn1c(CN2CCCC2)nc2cc(NC(=O)COc3ccc([N+](=O)[O-])cc3)ccc21`, the “hERG current change (%, negative = inhibition) at 10uM” value is on record as -38.6%. Under `Cc1cc(/C=C2/C(=O)N(C)C(=S)N2C)c(C)n1C1CC1` stands 4.03%; under `O=C(CCC(F)(F)F)N1CCCC(N2CCN(c3cccc(Cl)c3)CC2)C1` (stereo not shown), -46.8%. In the case of `Cc1cccn2c(=O)c3cc(C(=O)NC4CCCC4)c(=N)n(C4CCCC4)c3nc12`, the “hERG current change (%, negative = inhibition) at 10uM” value was -79.2%.

On to `COc1ccc(/C=N/NC(=O)C2CC2)c(OC)c1OC`, for which the “hERG current change (%, negative = inhibition) at 10uM” value was found to be 12.9%.

With `COc1ccccc1CNC(=O)CCC(=O)n1ncc2cc(C)ccc21`, the “hERG current change (%, negative = inhibition) at 10uM” value is listed as 0.647%. For the compound `C=CCn1c(SCc2ccccc2)nc2c1c(=O)[nH]c(=O)n2C`, the “hERG current change (%, negative = inhibition) at 10uM” value stood at -21.6%. Under `COC(=O)COc1ccc(-c2nccc(-c3ccccn3)n2)cc1` stands 13.3%; under `O=C1N/C(=N\N=C\c2cccs2)SC1Cc1ccc(Cl)c(Cl)c1` (stereo not shown), 16.1%; under `C/C(N)=C(/C#N)C(=O)CSc1nc2ccccc2c(=O)n1CCCOC(C)C`, -21.2%. Under `CC1CN(Cc2nc3c(c(=O)n(C)c(=O)n3C)n2Cc2cccc(Cl)c2)CC(C)O1` (stereo not shown) stands -14.2%; under `C=C(C)CCC1(C)NC(=O)N(c2ccccc2)N1` (stereo not shown), -4.03%; under `O=C(C1=COCCO1)N1CCN(C(c2ccccc2)c2ccccc2)CC1`, -7.48%.

`CCOC(=O)N1CCC(N2Cc3cccc(C(=O)N4CCN(C5CCCCC5)CC4)c3C2=O)CC1`: the “hERG current change (%, negative = inhibition) at 10uM” value is recorded as -62.4%. Under `CCOC(=O)CSc1ccc(C(=O)Nc2ccc(Cl)cc2)cn1` stands 21.8%; under `CCCCN(Cc1ccccc1)C1CCN(CCc2ccccc2)CC1`, -72.2%; under `Cc1[nH]c(-c2ccc(F)cc2)cc1C(=O)N1CCN(c2ccccc2)CC1`, -58.8%. Regarding `COc1cccc(N2CCN(C3C4CC5CC(C4)CC3C5)CC2)c1` (stereo not shown), the “hERG current change (%, negative = inhibition) at 10uM” value turned out to be 2.54%. The same measure for `O=C(/C=C/c1ccc([N+](=O)[O-])cc1)c1cccnc1`: -53%. The same measure for `C/C(CCc1ccco1)=N/NC(=O)CCC(=O)Nc1ccc(Br)cc1`: 10.2%; for `COc1ccc(-c2nn(-c3ccccc3)cc2C(=O)NC(=S)N2CCOCC2)cc1OC`: 30.1%; for `O=C(C1=C[C@H](c2ccccc2)C[C@H](OCCCCO)O1)N1CCN(Cc2ccc3c(c2)OCO3)CC1`: -41.8%. Regarding `O=C(Nc1ccccc1)N1CCCN(Cc2ccccc2F)C1`, the “hERG current change (%, negative = inhibition) at 10uM” value was -8.48%.
